An excerpt weighted towards active compounds, which were near 5.3% of everything screened.
Six1-Eya2 inh: inhibitors of human Six1/Eya2 interaction | AlphaScreen GST-Six1/His-Eya2 binding, biochemical; hits give low values | activity change, % (test concentration not listed) | AID 651725 | hit rate 0.56% among 360,000 | Q15475+O00167; in the data active = activity change below about -65%; inconclusive = mostly about -30% to -63%; note: % is set by controls: 0 for no effect and ±100 for the full control effect
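Six1/Eya2 binding was read as AlphaScreen signal after compounds were pinned into GST-Six1 plus His-tagged Eya2 (5X stock 250/500 nM) in pH 8.0 Tris/NaCl/TCEP buffer, beads added, then incubated 1 h, 37 C, dark.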
HP1b chromo inh: inhibitors of HP1-beta chromodomain binding to methylated histone tails; hit rate 0.56% among 390,000; Potency, µM (titrated, usually from 114 µM), without a hit: top-dose activity change, negative = inhibition, most hits filed as inhibitors; AlphaScreen HP1-beta / biotin-H3K9me3 peptide binding; P83916; note: potency is the fitted concentration of half-maximal effect; nearly all actives have a fitted effect of over 70% in size
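HP1-beta protein (50 nM final) preincubated 30 min at room temperature with biotinylated H3(1-18)K9me3 peptide (50 nM) in PBS pH 7.4, 0.01% Tween-20, then compound added for 30 min. AlphaScreen streptavidin donor/nickel chelate acceptor beads (10 ug/mL final), 30 min dark, luminescence read.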
CtBP-E1A blk: CtBP/E1A binding inhibition. hit rate 0.49% among 340,000. AlphaScreen GST-E1A/His-CtBP binding, 1536-well; hits give low values. activity change, % (test concentration not listed); in the data active = activity change below about -65%; inconclusive = mostly about -30% to -63%; note: % is set by controls: 0 for no effect and ±100 for the full control effect
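Homogeneous bead-based format: GST-tagged E1A captured on glutathione donor beads, His-tagged CtBP on nickel acceptor beads; compounds precede bead addition by 2 h at 37 °C.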
BAZ2B block: blocks human BAZ2B; Potency, µM (highest dose often 114 µM), for the others: at the highest dose activity change, negative = inhibition, actives largely listed as inhibitors; AlphaScreen BAZ2B-H3K14Ac peptide displacement; hit rate 4.4% among 360,000; Q9UIF8; note: potency is the fitted concentration of half-maximal effect; % is set by controls: 0 for no effect and ±100 for the full control effect; nearly all actives have a fitted effect of over 60% in size
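AlphaScreen displacement: compounds (up to 110uM) incubated 30 min at room temperature with a preformed 50 nM BAZ2B/50 nM biotinylated H3K14Ac peptide complex in PBS pH 7.4 with Tween-20. Donor and acceptor beads at 10 ug/mL final added, 20 min light-protected before reading.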
JMJD2A Tudor inh: inhibitors of human JMJD2A Tudor domain; Potency, µM (titrated, usually from 114 µM), without a hit: at the top dose activity change, negative = inhibition, actives largely listed as inhibitors; hit rate 4.4% among 390,000; AlphaScreen JMJD2A-Tudor / H3K4me3 peptide binding; O75164; AID 504339; note: potency is the fitted concentration of half-maximal effect; % is set by controls: 0 for no effect and ±100 for the full control effect; nearly all actives have a fitted effect of over 50% in size
TDP1 block: blocks human tyrosyl-DNA phosphodiesterase 1; Q9NUW8; hit rate 0.28% among 350,000; Potency, µM (doses to about 130 µM), for inactives: at the highest dose activity change, negative = inhibition, actives largely listed as inhibitors; recombinant TDP1, AlphaScreen DNA substrate cleavage; note: potency is the fitted concentration of half-maximal effect; % is set by controls: 0 for no effect and ±100 for the full control effect; nearly all actives have a fitted effect of over 40% in size
Target sequence (Q9NUW8 whole entry, looked up): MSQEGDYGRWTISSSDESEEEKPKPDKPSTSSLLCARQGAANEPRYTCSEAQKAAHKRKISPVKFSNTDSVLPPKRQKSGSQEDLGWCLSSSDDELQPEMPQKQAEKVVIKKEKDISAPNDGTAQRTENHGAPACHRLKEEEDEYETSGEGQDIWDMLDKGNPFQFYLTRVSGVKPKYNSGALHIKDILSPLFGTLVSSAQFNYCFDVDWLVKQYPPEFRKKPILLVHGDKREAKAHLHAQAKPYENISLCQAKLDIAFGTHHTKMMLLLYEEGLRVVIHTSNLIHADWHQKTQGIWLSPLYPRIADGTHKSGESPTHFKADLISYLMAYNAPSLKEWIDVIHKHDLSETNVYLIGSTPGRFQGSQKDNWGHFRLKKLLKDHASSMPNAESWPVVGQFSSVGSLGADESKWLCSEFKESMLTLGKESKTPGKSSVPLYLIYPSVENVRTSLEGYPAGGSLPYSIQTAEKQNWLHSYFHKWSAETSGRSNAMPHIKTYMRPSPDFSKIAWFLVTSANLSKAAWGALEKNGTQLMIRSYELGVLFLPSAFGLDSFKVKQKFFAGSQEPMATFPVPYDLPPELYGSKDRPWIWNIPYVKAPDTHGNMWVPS
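Compounds were preincubated with Tdp1 (1 nM final) for 15 min at room temperature before substrate (15 nM final) started a 5 min reaction; beads (10 ug/ml final) were then added for 10 min before AlphaScreen detection.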
The depositor's hits bear a star; ? = inconclusive; . = no result given; [ ] = dose if it differs, or a comment. Unless noted, calls come from the whole dose curve; as a rule, active = well fitted inhibition curve with a large enough effect; inconclusive = small, poorly fitted or top-dose-only effect; inactive = no such curve, though single readings can be large or run the other way.

SMILES	Six1-Eya2 inh	HP1b chromo inh	CtBP-E1A blk	BAZ2B block	JMJD2A Tudor inh	TDP1 block
CONC(=O)C[C@@H](C#N)NC(=O)[C@@H]1CCCN1C(=O)[C@@H](NC(=O)c1ccc(N)c(Cl)c1)C(C)(C)C	.	.	.	.	-25.9%	-5.9%
CC(=O)c1ccc(NC(=O)CSc2ccc3nnc(-c4ccccn4)n3n2)cc1	-25.8	45.5%	?	0.7%	31.6µM*	.
COc1cc(CN2CCc3ccccc3C2)cc([N+](=O)[O-])c1O	2.8	?	.	?	22.4µM*	6.4%
Cc1ccc(S(=O)(=O)C(CNC(=O)C(=O)NCc2ccccc2C)c2cccs2)cc1 (stereo unspecified)	.	12.8%	.	-3.5%	-17.5%	-2.6%
CN1CCC23c4ccccc4NC1C21CCN(C)C3Nc2ccccc21	1.3	0.9%	8.8	.	-21.1%	.
CCOc1cc(CNc2ccc(O)cc2)cc(Br)c1OCc1ccccc1	.	?	.	?	39.8µM*	7.4%
c1ccc(Cn2sc(=Nc3ccccc3)nc2-c2ccccc2)cc1	.	22.5%	.	.	5.0%	.
O=c1/c(=C\c2cccnc2)sc2nc3ccccc3n12	-3.1	25.5%	-8.9	3.1%	-4.2%	4.7%
c1nc(NCCCN2CCOCC2)c2cc(-c3ccc4c(c3)OCO4)ccc2n1	.	.	.	.	-28.4%	.
CCN(CC)CCCN(C(=O)c1ccc(Br)cc1)c1nc(-c2ccc(OC)cc2)cs1	?	?	-29.1	50.1µM*	56.2µM*	.
COc1ccc(N=Nc2nc(-c3ccccc3)c(-c3ccccc3)[nH]2)cc1	-69.8*	28.2µM*	1.7	8.91µM*	8.91µM*	11.7%
CCOC(=O)c1cnc2c(-c3ccc(F)cc3)cnn2c1C(F)(F)F	11.5	25.7%	9.0	-33.2%	35.5µM*	2.7%
COc1ccccc1NC(=O)c1cc2cc(Br)ccc2cc1O	2.5	4.1%	.	50.1µM*	?	0.0%
Cc1cc(OCC(=O)Nc2ccc(S(=O)(=O)N3CCN(C)CC3)cc2)cc(C)c1Cl	-22.1	-17.4%	-20.3	50.1µM*	50.1µM*	2.3%
CCCCNC(=S)NNc1c(Cl)cc(Cl)cc1Cl	4.1	-32.8%	-1.9	.	39.8µM*	10.7%
COC(=O)c1ccccc1NC(=O)CCC(=O)N1CC(C)Sc2ccccc21 (stereo unspecified)	.	40.0%	.	-4.3%	13.9%	-5.1%
Cc1ccc(/C(=N/Nc2ncnc3ccccc23)C(=O)O)cc1	-84.0*	3.6%	-77.3*	?	?	3.4%
Cc1ccc(C(=O)NNc2c3ccccc3nc3ccccc23)cc1	?	-12.6%	?	?	-34.5%	.
CC(C)=NOC[C@@H](C)[C@H](OCc1ccccc1)C(C)C	.	.	.	.	.	6.9%[21 µM]
Cc1ccc(S(=O)(=O)c2c(COC(=O)c3ccccc3Cl)c(-c3ccccc3)nn2C)cc1	5.6	26.9%	-2.9	6.31µM*	1.2%	3.3%
CS(=O)(=O)c1ccccc1-c1nnc(NC(=O)c2ccc3ncsc3c2)o1	-18.5	61.3%	-23.3	50.1µM*	56.2µM*	.
Cc1cc(=O)n(C(C)C(=O)NCc2ccccc2Cl)c2c1c(C)nn2-c1ccccc1 (stereo unspecified)	.	-5.8%	.	-4.9%	-8.0%	3.2%
O=C(NN=C1c2ccccc2-c2ccccc21)c1ccccc1	-9.4	35.5%	?	28.2µM*	-30.1%	20µM*
Cc1ccc(S(=O)(=O)NC(N)=NCCC[C@@H](N)C(=O)Nc2cc(C(F)(F)F)ccc2Cl)cc1	.	.	.	.	-25.3%	-1.1%
COc1ccc(NC(=O)CN2C(=O)CCn3nc(-c4cccn4C)cc32)cc1	.	-3.9%[57 µM]	.	?	?	6.5%
COc1cccc(N2C(=O)c3cccnc3C2O)c1 (stereo unspecified)	9.6	10.7%	-0.2	-23.5%	-9.9%	.
COC(=O)c1cccc(/C=N/NC(N)=S)c1O	-66.3*	34.3%	.	4.47µM*	?	0.0%
